Consider 76 molecules from PubChem BioAssay AID651658 (Broad Institute, 2012).

Screen size: about 340,000 compounds; about 5,100 (1.5%) were called active.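 The calls were made as follows: active = mean Tm shift, scaled 0 neutral to 100 positive control, at about 1.3% or above, every replicate too (limit read from the data); inconclusive = no clear call, values can overlap the other calls; inactive = the rest.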 Shown is part of a subset that was picked to be rich in actives.

The target of the test is Fibroblast growth factor 22 (Homo sapiens) (UniProt Q9HCT0). Put plainly: FGF22 ligand-induced thermal stabilization – biophysical, thermal shift, single point, FGF22 synaptogenesis inhibitor project, primary screen (AID 651658). Conditions: recombinant FGF22 thermal shift, SYPRO orange fluorescence; at 9.99 µM; stronger effect = higher value; percent of sucrose octasulfate shift, DMSO zero.
Fibroblast growth factor 22 (Homo sapiens), sequence (Q9HCT0 whole entry, looked up): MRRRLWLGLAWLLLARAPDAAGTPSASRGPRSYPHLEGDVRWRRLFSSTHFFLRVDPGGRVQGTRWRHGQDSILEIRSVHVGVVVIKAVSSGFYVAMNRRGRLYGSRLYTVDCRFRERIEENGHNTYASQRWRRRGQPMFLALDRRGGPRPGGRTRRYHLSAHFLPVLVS
With `O=C(Cc1ccncc1)NCC[C@H]1CC[C@H](NC(=O)Nc2cccc(F)c2)[C@H](CO)O1`, the activity (Tm shift, normalised) was -0.333% (inactive).

For `Cc1cc(C(=O)Nc2ccc3c(c2)C(=O)N(C)[C@@H]2CC[C@H](CC(=O)NC4CCCC4)O[C@@H]2CO3)no1`, the activity (Tm shift, normalised) is 0.414% (inactive).

With `COCC(=O)Nc1ccc2c(c1)[C@H]1C[C@@H](CC(=O)NCc3ccccc3F)O[C@H](CO)[C@H]1O2`, the activity (Tm shift, normalised) is -0.327% (inactive).

As for `COCCN(Cc1nc(-c2ccc(C(F)(F)F)cc2)no1)C(C)C`, the activity (Tm shift, normalised) was 0.251% (inactive).

With `O=C(Nc1c2c(nc3ccccc13)CCCC2)c1ccccc1Br`, the activity (Tm shift, normalised) was 44.2% (active).

For `COc1cccc(/C=N/Nc2ccc(S(=O)(=O)Nc3ccccc3C(=O)O)cc2[N+](=O)[O-])c1O`, the activity (Tm shift, normalised) was 0.209% (inactive).

Regarding `C[C@@H]1CCCCO[C@@H](CN(C)S(=O)(=O)c2ccccc2)[C@H](C)CN([C@H](C)CO)C(=O)c2cc(NC(=O)Nc3ccc4c(c3)OCO4)ccc2O1`, the activity (Tm shift, normalised) is -0.98% (inactive).

Consider `CC(C)c1ccc(C2C(C#N)=C(N)Oc3c2oc(CO)cc3=O)cc1` (stereo unspecified), for which the activity (Tm shift, normalised) was -0.049% (inactive).

For `CCOc1ccc(-c2cc(C(=O)N/N=C/c3ccc(O)cc3)c3ccccc3n2)cc1`, the activity (Tm shift, normalised) was 0.307% (inactive).

Regarding `Cc1cc(/C=N/NC(=O)c2cccnc2)c(C)n1CC(C)C`, the activity (Tm shift, normalised) is 43% (active).

Turning to `COCc1cn(CC[C@H]2CC[C@H](NC(=O)Nc3ccc4c(c3)OCO4)[C@@H](CO)O2)nn1`, the activity (Tm shift, normalised) was -0.239% (inactive).

Regarding `Cc1cc(NC(=O)CCC(=O)N(CC(=O)NCC2CCCO2)c2ccccc2)no1` (stereo unspecified), the activity (Tm shift, normalised) was 0.811% (inactive).

In the case of `O=C(NCCc1c[nH]c2ccccc12)c1cc2ccccc2oc1=O`, the activity (Tm shift, normalised) was 0.185% (inactive).

Take `Cc1ccc(S(=O)(=O)N[C@H]2CC[C@H](CC(=O)O)O[C@H]2CO)cc1`: the activity (Tm shift, normalised) is 0.52% (inactive).

Take `O=S(=O)(ON(c1ccccc1)S(=O)(=O)c1ccccc1)c1ccccc1`: the activity (Tm shift, normalised) was 1.68% (active).

Turning to `C[C@H](CO)N1C[C@H](C)[C@H](CN(C)S(=O)(=O)c2ccccc2C#N)OCc2cn(nn2)CCCC1=O`, the activity (Tm shift, normalised) is -0.183% (inactive).

Consider `O=C(NCC[C@@H]1CC[C@H](NC(=O)C2CC2)[C@H](CO)O1)c1cnccn1`, for which the activity (Tm shift, normalised) is 0.118% (inactive).

As for `COc1ccc(NC(=O)Nc2ccc3c(c2)[C@@H]2C[C@@H](CC(=O)NCc4ccncc4)O[C@@H](CO)[C@@H]2O3)cc1`, the activity (Tm shift, normalised) is -0.189% (inactive).

Regarding `CN1c2ccc(C#Cc3cccnc3)cc2[C@H]2[C@H](CCN2S(=O)(=O)c2ccccc2)[C@@H]1CO`, the activity (Tm shift, normalised) is -0.293% (inactive).

As to `Nc1ccc(C(=O)OCC(=O)NC2CCS(=O)(=O)C2)cc1[N+](=O)[O-]` (stereo unspecified), the activity (Tm shift, normalised) is 43.7% (active).

On to `Cc1noc(C)c1S(=O)(=O)N(C)C[C@@H]1Oc2ccc(NC(=O)Cn3cnnn3)cc2CC(=O)N([C@@H](C)CO)C[C@@H]1C`, for which the activity (Tm shift, normalised) is -0.13% (inactive).

For the molecule `O=C(CC(c1ccccc1)c1ccccc1)NCC(O)c1ccc([N+](=O)[O-])cc1` (stereo unspecified), the activity (Tm shift, normalised) is -0.099% (inactive).

Take `COc1cccc(NC(=O)C[C@@H]2CC[C@H]3[C@@H](COc4ccc(NC(=O)C5CCOCC5)cc4C(=O)N3C)O2)c1`: the activity (Tm shift, normalised) was -0.165% (inactive).

In the case of `CCc1nnc(NS(=O)(=O)c2ccc(NC(=O)c3cccc(OC(F)(F)C(F)F)c3)cc2)s1`, the activity (Tm shift, normalised) is 1.64% (active).

For the molecule `COc1ccc(-c2ccc3c(c2)[C@H]2[C@H](CCN2C(=O)C2CCOCC2)[C@H](CO)N3C)cc1`, the activity (Tm shift, normalised) was -0.244% (inactive).

For `O=C(CSc1nnc(-c2ccncc2)o1)Nc1cccc(Cl)c1`, the activity (Tm shift, normalised) is 0.107% (inactive).

Regarding `Cc1ccc(NC(=O)CCC(=O)c2ccc(Br)cc2)cc1`, the activity (Tm shift, normalised) is 0.05% (inactive).

Consider `COc1ccc(C2=NN(C(=O)c3ccccc3C(=O)O)C(c3ccccc3O)C2)cc1` (stereo unspecified), for which the activity (Tm shift, normalised) is -0.24% (inactive).

As for `COC(=O)C[C@@H]1CC[C@H]2[C@H](COc3ccc(NC(=O)c4cccs4)cc3C(=O)N2C)O1`, the activity (Tm shift, normalised) is -0.323% (inactive).

As to `COc1ccc2c3c(n(C)c2c1)[C@@H](CO)N(Cc1ccncc1)CC31CN(C(=O)C2CCC2)C1`, the activity (Tm shift, normalised) was -0.256% (inactive).

Turning to `CN(C)C(=O)c1cccc(-c2ccccc2[C@@H]2[C@@H](CO)N(C(=O)C3CCCCC3)[C@H]2C#N)c1`, the activity (Tm shift, normalised) was 0.22% (inactive).

Take `CC(=O)OC(COc1ccc(F)cc1)Cn1cnc2ccccc21` (stereo unspecified): the activity (Tm shift, normalised) was 43% (active).

In the case of `CC(C)c1nc2sc3c(c2c(=O)n1N)CC(C)(C)OC3`, the activity (Tm shift, normalised) was 42.9% (active).

For `COc1ccc(S(=O)(=O)Nc2ccc3c(c2)C(=O)N([C@H](C)CO)C[C@H](C)[C@@H](CN(C)Cc2ccccc2)OCCCC[C@@H](C)O3)cc1`, the activity (Tm shift, normalised) is -0.202% (inactive).

For `O=C(NC(=S)Nc1cccc2c(O)cccc12)c1cccc(Br)c1`, the activity (Tm shift, normalised) is -0.32% (inactive).

In the case of `Cc1noc(C)c1NC(=O)N(C)C[C@H]1OCCCC[C@@H](C)Oc2ccc(NC(=O)NC(C)C)cc2C(=O)N([C@H](C)CO)C[C@@H]1C`, the activity (Tm shift, normalised) is 0.234% (inactive).

For `N#C[C@@H]1[C@@H](c2ccc(-c3cccnc3)cc2)[C@H](CO)N1C(=O)Nc1ccc(F)cc1`, the activity (Tm shift, normalised) is 0.238% (inactive).

Consider `CN(c1ccccc1)S(=O)(=O)c1ccc(C(=O)N2CCN(c3ccccc3Cl)CC2)cc1`, for which the activity (Tm shift, normalised) is -0.343% (inactive).

For `COc1cccc(S(=O)(=O)N2C[C@H](O)COC[C@H]3O[C@@H](CC(=O)N4CCN(c5ccccc5)CC4)CC[C@@H]32)c1`, the activity (Tm shift, normalised) was 0.06% (inactive).

With `COC(=O)c1cc(OCC(=O)NC2CCCc3ccccc32)cc(C(=O)OC)c1` (stereo unspecified), the activity (Tm shift, normalised) was 0.172% (inactive).

With `CC1(Cc2cccc(C#N)c2)C(=O)Nc2ccc(-c3cccc(C(F)(F)F)c3)cc21` (stereo unspecified), the activity (Tm shift, normalised) is 0.505% (inactive).

Take `CN(CCc1cn[nH]c1)C(=O)CC1C(=O)NCCN1Cc1cccc(Oc2ccccc2)c1` (stereo unspecified): the activity (Tm shift, normalised) was 0.231% (inactive).

On to `C[C@@H]1CN([C@H](C)CO)S(=O)(=O)c2ccc(C3=CCCC3)cc2O[C@@H]1CN(C)C(=O)C1CCC1`, for which the activity (Tm shift, normalised) is 0.141% (inactive).

For the molecule `C[C@H](NC(=O)C[C@H]1CC[C@H]2[C@@H](COC[C@H](O)CN2C(=O)Nc2cccc(Cl)c2)O1)c1ccccc1`, the activity (Tm shift, normalised) is 0.797% (inactive).

In the case of `CO[C@H](CN(C)C(=O)c1cnccn1)[C@@H](C)CN([C@@H](C)CO)S(=O)(=O)c1ccc(C)cc1`, the activity (Tm shift, normalised) was 0.044% (inactive).

As to `O=C(Nc1ccccc1F)N1C[C@H]2[C@@H](c3ccccc31)[C@@H](CO)N2C(=O)Cc1cccnc1`, the activity (Tm shift, normalised) is 0.459% (inactive).

For the molecule `O=C(NCC1CCCCC1)NCC1CCCCC1`, the activity (Tm shift, normalised) was 0.197% (inactive).

`CCOc1ccc(/C=C(/NC(=O)c2ccccc2)C(=O)NCCC(=O)O)cc1`: the activity (Tm shift, normalised) was 43.7% (active).

Take `N#Cc1cccc(Nc2c3c(nc4ccccc24)CCCC3)c1`: the activity (Tm shift, normalised) was 0.042% (inactive).

For the molecule `O=C(COc1ccc(Br)cc1)OCC(=O)c1ccc[nH]1`, the activity (Tm shift, normalised) is -0.019% (inactive).

Take `C[C@H](CO)N1C[C@H](C)[C@H](CN(C)Cc2ccc(C(=O)Nc3ccccc3N)cc2)Oc2c(NC(=O)Nc3ccccc3)cccc2C1=O`: the activity (Tm shift, normalised) was -0.326% (inactive).

As for `C[C@H](CO)N1C[C@H](C)[C@H](CN(C)C(=O)C2CC2)OCc2ccccc2-c2ccccc2C1=O`, the activity (Tm shift, normalised) is 0.103% (inactive).

As to `C[C@@H](O)C#Cc1ccc([C@H]2[C@@H](CO)N3CCCCN(S(=O)(=O)c4ccccc4)C[C@@H]23)cc1`, the activity (Tm shift, normalised) is -0.117% (inactive).

Regarding `O=C(C[C@H]1C[C@@H]2c3cc(NC(=O)c4cccnc4)ccc3O[C@@H]2[C@H](CO)O1)NCc1ccccn1`, the activity (Tm shift, normalised) was -0.175% (inactive).

In the case of `O=C(CC(=O)N/N=C\c1ccc(F)cc1)NCCc1ccccc1`, the activity (Tm shift, normalised) is 0.292% (inactive).

In the case of `O=C(O)c1ccc(/C=N/NC(=S)NCc2ccccc2)cc1`, the activity (Tm shift, normalised) is 0.16% (inactive).

In the case of `COc1cccc(S(=O)(=O)N[C@@H]2CC[C@@H](CCNC(=O)Cc3ccncc3)O[C@H]2CO)c1`, the activity (Tm shift, normalised) was 0.19% (inactive).

Regarding `Cc1ccc(SC(C)C(=O)NCc2ccc(F)cc2)cc1` (stereo unspecified), the activity (Tm shift, normalised) was 43.3% (active).

As to `O=[N+]([O-])c1ccc2oc(-c3cccc(O)c3)nc2c1`, the activity (Tm shift, normalised) is 43.2% (active).

With `COc1cccc(-c2ccc([C@@H]3[C@@H](C#N)N(C(=O)c4ccccn4)[C@H]3CO)cc2)c1`, the activity (Tm shift, normalised) is -0.024% (inactive).

Consider `Cc1ccc(NC(=O)Nc2cccnc2)cc1`, for which the activity (Tm shift, normalised) is 1.35% (active).

`C[C@@H]1CCCCO[C@@H](CN(C)C(=O)NC2CCCCC2)[C@H](C)CN([C@H](C)CO)C(=O)c2cc(NS(=O)(=O)c3ccc(Cl)cc3)ccc2O1`: the activity (Tm shift, normalised) was 0.906% (inactive).

Take `COc1ccc(NC(=O)CSc2nc(SC)ns2)c(OC)c1`: the activity (Tm shift, normalised) was 0.019% (inactive).

In the case of `C[C@@H]1CN([C@H](C)CO)C(=O)c2cc(NC(=O)Nc3ccc(C(F)(F)F)cc3)ccc2O[C@@H](C)CCCCO[C@@H]1CN(C)Cc1ccc(C(F)(F)F)cc1`, the activity (Tm shift, normalised) was 0.296% (inactive).

Turning to `CC[N+]1(CC)CC2=Cc3ccccc3CC2C1` (stereo unspecified), the activity (Tm shift, normalised) is 43.3% (active).

As to `O=C(CCC(=O)c1cccs1)Nc1nc2ccccc2s1`, the activity (Tm shift, normalised) is 0.414% (inactive).

On to `C[C@H](CO)N1C[C@H](C)[C@H](CN(C)Cc2ccc(C(=O)O)cc2)OCc2cn(nn2)CCCC1=O`, for which the activity (Tm shift, normalised) is -0.002% (inactive).

As to `CN(C)CCCn1c(=O)n(Cc2ccccc2)c(=O)c2c3c(sc21)CCCCC3`, the activity (Tm shift, normalised) was 5.16% (active).

Regarding `CC(C)NC(=O)N1CC2(C1)[C@H](c1ccccc1)[C@H](CO)N2C(=O)C1CCOCC1`, the activity (Tm shift, normalised) is -0.068% (inactive).

For `COc1ccc(CC2(CO)CCN(Cc3cnn(C)c3)CC2)cc1`, the activity (Tm shift, normalised) is 0.198% (inactive).

On to `O=[N+]([O-])c1ccc(NCCCO)c(C(F)(F)F)c1`, for which the activity (Tm shift, normalised) was 0.215% (inactive).

Turning to `Cc1cccc(-c2ccc([C@@H]3[C@H](CO)N4CCCCN(C(=O)c5ccc6c(c5)OCO6)C[C@@H]34)cc2)c1`, the activity (Tm shift, normalised) is -0.344% (inactive).

Turning to `Cc1ccc(S(=O)(=O)Nc2nc3ccccc3s2)cc1[N+](=O)[O-]`, the activity (Tm shift, normalised) is 2.09% (active).

As for `COc1ccc(OCCCn2cccc2/C=C2/C(=N)N3OC(C)=CC3=NC2=O)cc1`, the activity (Tm shift, normalised) is 43.6% (active).

On to `CN(C(=O)c1cc2c(=O)n3ccccc3nc2s1)C1CCCCC1`, for which the activity (Tm shift, normalised) was -0.192% (inactive).

For `CC=Cc1ccc2n(c1=O)C[C@H]1[C@H](CO)[C@@H](C(=O)NCCc3cn(C)cn3)[C@@H]2N1C(=O)CC` (mixture of isomers), the activity (Tm shift, normalised) is -0.32% (inactive).
